This is a sample that favours compounds with a hit; in the whole collection about 4.1% have one here.
ssDAF-12 act: S. stercoralis DAF-12 nuclear receptor activators, primary screen, cell-based, luminescence, HEK293, GRIP1 co-expression, lit1-tk-luc | Nuclear hormone receptor DAF-12 (Strongyloides stercoralis) | HEK293 ssDAF-12/GRIP1 lit1-tk-luc reporter; % of 3 µM dafachronic acid response | activation, % at 6.8 µM | actives 1% (n = 370,000) | AID 652126, 2013;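 active = activation above the mean over all tested compounds plus 3 SD, cut at about 0.9% in these data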
DAX1 inh-1: DAX1 (NR0B1) inhibitors, primary screen, cell-based, HEK293, Gal4-DAX1, luciferase luminescence | AID 504766, 2011 | actives 0.99% (n = 340,000) | HEK293 Gal4-DAX1 luciferase reporter | Nuclear receptor subfamily 0 group B member 1 (Homo sapiens), P51843 | inhibition, % at 6.75 µM;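 active = inhibition above the mean over all tested compounds plus 3 SD, cut at about 4.2% in these data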;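 note: inhibition shows as a rise in luminescence from relieved DAX1 repression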
hcDAF12 agonist: H. contortus DAF-12 nuclear receptor activators, primary screen, cell-based, luminescence, HEK293, lit1-tk-luc reporter | HEK293 hcDAF-12 lit1-tk-luc reporter; 0% DMSO, 100% Δ7-dafachronic acid | activation, % at 6.8 µM | actives 1.4% (n = 370,000) | AID 652067, 2013;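 active = activation above the mean of all tested compounds plus 3 SD, cut at about 5.5% in these data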
DAX1 inh-2: DAX1 (NR0B1) inhibitors on StAR promoter, primary screen, cell-based, luminescence, SF-1 (NR5A1), full-length DAX-1 | actives 1.1% (n = 370,000) | inhibition, % at 6.8 µM | AID 652010, 2013 | HEK293T StAR-luciferase reporter, SF-1/DAX-1 repression relief;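 active = inhibition above the mean over all tested compounds plus 3 SD, cut at about 3.6% in these data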;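 note: higher inhibition means more luminescence from relief of DAX-1 repression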
hgDAF-12 ag: H. glycines DAF-12 receptor agonists, primary screen, cell-based, luminescence, HEK293, GAL4 fusion, UAS-luciferase; actives 1.8% (n = 370,000); Nuclear hormone receptor DAF-12 (Heterodera glycines), GAL4 fusion; activation, % at 6.8 µM; HEK293 GAL4-hgDAF12 UAS-luciferase reporter, agonist luminescence; normalized to butyrate control;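 active = activation above a cutoff set at the mean of all screened compounds plus 3 SD, cut at about 10% in these data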
LXRb hcDAF ctr: LXR agonists, Gal4 luciferase reporter, confirmation, counter-screen for hcDAF-12 agonist project, cell-based, luminescence, HEK293, H. contortus campaign. activation, % at 6.8 µM. shares compounds with hcDAF12 agonist. HEK293 Gal4-LXR tk-luc reporter, 24 h; normalized: DMSO 0%, positive control 100%. 3,400 tested, under 10 active;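 active = mean percent activation of the reporter above a cutoff set as the average over tested compounds plus their standard deviation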
Target sequence (P55055 whole entry, looked up, the tested form may be a part): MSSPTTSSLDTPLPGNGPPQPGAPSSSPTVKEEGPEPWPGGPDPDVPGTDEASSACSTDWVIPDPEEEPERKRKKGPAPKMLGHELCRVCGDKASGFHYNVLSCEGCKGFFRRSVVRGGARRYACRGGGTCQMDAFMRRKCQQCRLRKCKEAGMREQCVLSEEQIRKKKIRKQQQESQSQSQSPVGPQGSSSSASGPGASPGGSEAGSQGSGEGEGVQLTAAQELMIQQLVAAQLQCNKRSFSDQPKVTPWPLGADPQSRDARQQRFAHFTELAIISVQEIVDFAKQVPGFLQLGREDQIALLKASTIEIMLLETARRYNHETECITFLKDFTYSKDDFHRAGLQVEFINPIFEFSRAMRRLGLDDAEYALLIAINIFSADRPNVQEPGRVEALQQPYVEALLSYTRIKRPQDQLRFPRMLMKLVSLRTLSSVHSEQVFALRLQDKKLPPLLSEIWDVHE
hcDAF12 ag: H. contortus DAF-12 receptor agonists, confirmation, cell-based, luminescence, HEK293, lit1-tk-luc, triplicate | shares compounds with hcDAF12 agonist | HEK293 hcDAF-12 lit1-tk-luc reporter; % of Δ7-dafachronic acid response | activation, % at 6.8 µM | actives 61% (n = 3,400) | AID 743032, 2013;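 active = mean activation across triplicate tests above the threshold derived from the earlier primary screen, cut at about 5.5% in these data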
Of the large screens only hits and unclear results are named; the others gave an inactive call (follow-up assays come after a bar, where shown).

CCn1c(CNc2ccc(C(=O)O)cc2)nc2ccccc21	hcDAF12 agonist 9.3 | LXRb hcDAF ctr inactive | hcDAF12 ag inactive
S=C(NCCCN1CCOCC1)Nc1ccc(-c2nc3ccccc3[nH]2)cc1	none
CC(C)(C)NC(=O)[C@@H](c1cccnc1)N(C(=O)c1ccco1)c1ccc(C(C)(C)C)cc1	none (no result: DAX1 inh-1, DAX1 inh-2)
O=C(Nc1ccc(N2CCCCC2)cc1)c1ccc([N+](=O)[O-])o1	hcDAF12 agonist 7.2 | LXRb hcDAF ctr inactive | hcDAF12 ag inactive
Cc1ccccc1NC(=O)NC(N)=O	none
O=C(NN=C1C2CC3CC(C2)CC1C3)c1ccncc1	none
O=C(O)[C@@H]1CCCN1C(=O)c1ccccc1N1C(=O)[C@@H]2Cc3c([nH]c4ccccc34)C(c3cccc(Cl)c3)N2C1=O (stereo not given in full)	hcDAF12 agonist 8.8 | LXRb hcDAF ctr inactive | hcDAF12 ag inactive
CC(=O)c1cccc(N=C2C(=O)Nc3ccccc32)c1	hcDAF12 agonist 6.6 | LXRb hcDAF ctr inactive | hcDAF12 ag inactive
Cc1ccccc1C(=O)N[C@H](C(=O)N1CCC[C@H]1C(=O)NC1CCCC1)C1CCCCC1	none (no result: DAX1 inh-1)
Cc1nn(CC(=O)NCc2cc3ccccc3[nH]2)c(C)c1[N+](=O)[O-]	hcDAF12 agonist 9.4 | LXRb hcDAF ctr inactive | hcDAF12 ag inactive
c1ccc2oc(SCc3nc4ccccc4s3)nc2c1	ssDAF-12 act 1.9, DAX1 inh-1 4.4, hcDAF12 agonist 10 | LXRb hcDAF ctr inactive | hcDAF12 ag 11
Fc1cccc(Cc2c(-c3ccco3)nc3c4ccccc4ccn23)c1	ssDAF-12 act 3.7, hcDAF12 agonist 6.7, hgDAF-12 ag 13 (no result: DAX1 inh-1) | LXRb hcDAF ctr inactive | hcDAF12 ag 9.5
COc1ccc(/C=C2\CCc3ccccc3C2=O)cc1OC	none
CC1CCCCN1S(=O)(=O)c1ccc(C(=O)Nc2ccccc2-c2nc3ccccc3s2)cc1 (stereo not given)	hcDAF12 agonist 11 | LXRb hcDAF ctr inactive | hcDAF12 ag inactive
CCCCOc1ccc(C(=O)n2ccc3ccc(-c4ccc5ccn(Cc6ccccc6)c5c4)cc32)cc1	none (no result: DAX1 inh-1)
Cc1ccc(-c2nc(N)s[n+]2-c2ccccc2)cc1	none
Cc1cccc(C)c1NC(=O)C1CCCN1S(=O)(=O)c1cccc2cccnc12 (stereo not given)	none (no result: DAX1 inh-1)
O=[N+]([O-])c1ccccc1/C=C/C=Nn1c(-c2ccc(F)cc2)n[nH]c1=S	hcDAF12 agonist 6.6 (no result: DAX1 inh-1) | LXRb hcDAF ctr inactive | hcDAF12 ag inactive
COc1ccc2oc(C(=O)NN3C(C)CCCC3C)c(C)c2c1 (stereo not given)	none
CCc1cc2c(N[C@@H](Cc3c[nH]c4ccccc34)C(=O)O)ncnc2s1	hcDAF12 agonist 8.0 | LXRb hcDAF ctr inactive | hcDAF12 ag inactive
Cc1ccccc1NC(=O)C(=O)Nc1ccccc1C	hcDAF12 agonist 8.3 | LXRb hcDAF ctr inactive | hcDAF12 ag inactive
Cc1c(Cl)cccc1N1C(=O)CC(NNC(=O)c2cccnc2)C1=O (stereo not given)	none
COc1ccc(-c2nc(NCCCN(C)C)c3ccccc3n2)cc1	DAX1 inh-1 6.7, hcDAF12 agonist 10.0 | LXRb hcDAF ctr inactive | hcDAF12 ag 9.3
NC(=O)c1ccc(NC(=O)CSc2nnc(-c3ccccc3)n2-c2ccccc2)cc1	none (no result: DAX1 inh-1)
Cn1nc(NC(=O)C(F)(F)F)c2nccnc21	none
CCOc1c(Br)cc(/C=C2/SC(=O)N(CC(=O)N3CCCC3)C2=O)cc1OC	none

Screens (PubChem)
